Test results taken from PubChem BioAssay.
“And” between values parts separate entries of the source, which are not always exact repeats. Equal values may be shown once. The source made the active and inactive calls. Unless noted, no rule for the calls is given here.

How the values were obtained:
[1] = P. berghei load reduction in hepatocytes – cell-based, HepG2, luciferase luminescence, HepG2 viability, primary screen (AID 624349; in the data active = parasite load remaining mostly below about 12%, no sharp cut-off; inactive = mostly above about 10%;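 also: 100% = mean of DMSO negative control wells on the same plate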); conditions: P. berghei liver stage in HepG2, luciferase luminescence, concentration not given here; parasite load remaining: stronger effect = lower value; viability: measured here: HepG2 viability without parasites
[2] = signal quenchers or enhancers, Cy5 substrate/SSB – biochemical, NIH Clinical Collection, E. coli SSB, artefact control for HCV NS3 helicase inhibitor project (AID 743268); conditions: Cy5-oligo bound E. coli SSB, fluorescence interference
[3] = test system: Hepatitis C virus NS3 helicase; assay: blockers of NS3h binding to DNA – biochemical, fluorescence polarization, NIH Clinical Collection, primary screen (AID 743270); conditions: NS3 helicase binding to Cy5-dT15 DNA, stronger effect = higher value, concentration not given here
[4] = biological target: Single-stranded DNA-binding protein (Escherichia coli (strain K12)) (UniProt P0AGE0); assay: SSB-ssDNA binding inhibitors – biochemical, fluorescence polarization, NIH Clinical Collection, counter-screen for HCV NS3 helicase inhibitor project (AID 743271; in the data active = inhibition above about 28%); conditions: E. coli SSB-DNA binding, stronger effect = higher value, concentration not given here
[5] = compounds distorting NS3 helicase fluorescence signal – biochemical, NIH Clinical Collection, artefact control for HCV NS3 helicase inhibitor project (AID 743272); conditions: fluorescence interference counterscreen, HCV NS3 helicase assay; stronger effect = lower value;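 also: HCV NS3 helicase with a Cy5 labelled single stranded DNA probe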
F380Y = assay: BK channel mutant inhibitors and activators – cell-based, U2OS BacMam, thallium flux, beta subunits, selectivity assay, profiling panel (AID 1259406;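 active = thallium flux through the channel raised or lowered by more than 3 SD from vehicle-only wells, actives on both sides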;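 also: initial slope of Thallos dye fluorescence rise after thallium is added; log ratio against the mean of 0.3% DMSO vehicle wells on the same plate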); conditions: U2OS BacMam BK variants, at 30 µM
F380Y/beta1 = assay: as above; conditions: U2OS BacMam BK variants, at 30 µM
F380Y/beta2Delta = assay: as above; conditions: U2OS BacMam BK variants, at 30 µM
F380Y/beta4 = assay: as above; conditions: U2OS BacMam BK variants, at 30 µM
[6] = biological target: Calcium-activated potassium channel subunit alpha-1 (Homo sapiens) + Leucine-rich repeat-containing protein 26 (Homo sapiens) (UniProt Q12791+Q2I0M4); assay: as above; conditions: U2OS BacMam BK variants, F380Y/Slo1WT/gamma1, at 30 µM
Calcium-activated potassium channel subunit alpha-1 (Homo sapiens) + Leucine-rich repeat-containing protein 26 (Homo sapiens), sequence (Q2I0M4 whole entry, looked up, one chain of several): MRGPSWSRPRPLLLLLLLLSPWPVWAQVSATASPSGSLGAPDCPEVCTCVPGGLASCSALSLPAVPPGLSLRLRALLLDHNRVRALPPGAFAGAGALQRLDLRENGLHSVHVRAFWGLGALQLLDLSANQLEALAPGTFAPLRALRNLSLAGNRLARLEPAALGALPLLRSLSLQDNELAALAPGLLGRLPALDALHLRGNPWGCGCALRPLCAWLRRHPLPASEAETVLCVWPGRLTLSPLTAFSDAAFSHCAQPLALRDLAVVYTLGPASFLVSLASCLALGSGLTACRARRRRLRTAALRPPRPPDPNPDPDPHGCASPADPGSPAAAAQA

R275C = assay: as above; conditions: U2OS BacMam BK variants, at 30 µM
R275C/beta1 = assay: as above; conditions: U2OS BacMam BK variants, at 30 µM
R275C/beta2Delta = assay: as above; conditions: U2OS BacMam BK variants, at 30 µM
R275C/beta4 = assay: as above; conditions: U2OS BacMam BK variants, at 30 µM
R275C/Slo1WT/beta2 = assay: as above; conditions: U2OS BacMam BK variants, at 30 µM
[7] = modulation of C. elegans fzo-1 (AID 1259413);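 also: fzo-1 mutant C. elegans worms in liquid wells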; conditions: C. elegans fzo-1 modulator screen, mean read-out; stronger effect = higher value
[8] = test system: Neuropilin-2 / VEGF-C interaction (human); assay: small molecules blocking Neuropilin-2/VEGF-C interaction – biochemical, microplate binding format, z-score (AID 743281); conditions: microplate NRP2/VEGF-C binding assay; stronger effect = lower value
[9] = viability loss with induced miR-34 in A549 – imaging, A549 dox-inducible miR-34, nuclei and caspase counts, primary screen (AID 1347080;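 active = compounds whose cell count with miR-34 switched on is under 0.7 times the count with it off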); conditions: A549 miR-34 inducible, Hoechst nuclei count, 48 h
[10] = galactose survival enhancers in mitochondrial complex I cybrids – cell-based, galactose medium, ATP luminescence, primary screen (AID 1645843;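 active = z-score of at least 1.8 in each of two replicates, scored against plate mean and spread of sample wells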;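 also: positive z means more ATP and so rescue of galactose-driven cybrid death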); conditions: complex I mutant cybrid cells, 72 h, stronger effect = higher value
[11] = MELAS cybrid and Rieske KO viability enhancers – cell-based, MELAS cybrids, Rieske KO mouse fibroblasts, CellTiter-Glo, primary screen (AID 1508586;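 active = mean z-score across replicates of 1.96 or higher in either the MELAS or the Rieske mutant cell line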;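 also: z relative to plate mean and SD of compound and empty wells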); conditions: low glucose
[12] = stronger effect = lower value, cell number ratio, induced over uninduced
[13] = measured here: relative caspase fold change +Dox/-Dox
[14] = measured here: total cells with miR-34 induction, stronger effect = lower value
[15] = measured here: total cells without miR-34 induction
[16] = MELAS cybrid survival, CellTiter-Glo 48 h, stronger effect = higher value
[17] = Rieske KO mouse fibroblast survival, CellTiter-Glo 72 h

C=CC1=C(C(=O)O)N2C(=O)[C@@H](NC(=O)C(=NO)c3csc(N)n3)[C@H]2SC1
active: inhibition [4] 96.5%
69.3%: viability [1]
inactive: parasite load remaining [1] 50% | fluorescence ratio [2] 1 | inhibition [3] 11.1% | fluorescence ratio [5] 0.91 | log fold change Tl+ flux (F380Y) 0.0518 | log fold change Tl+ flux (F380Y/beta1) 0.00826 | log fold change Tl+ flux (F380Y/beta2Delta) 0.0258 | log fold change Tl+ flux (F380Y/beta4) 0.0162 | log fold change Tl+ flux [6] -0.00804 | log fold change Tl+ flux (R275C) -0.0491 | log fold change Tl+ flux (R275C/beta1) 0.0161 | log fold change Tl+ flux (R275C/beta2Delta) 0.037 | log fold change Tl+ flux (R275C/beta4) 0.0002 | log fold change Tl+ flux (R275C/Slo1WT/beta2) 0.0335

CCC(=O)O[C@]1(C(=O)CCl)[C@@H](C)C[C@H]2[C@@H]3CCC4=CC(=O)C=CC4(C)[C@@]3(F)[C@@H](O)CC21C (stereo not given in full)
inactive: mean signal [7] 254

CO[C@H]1O[C@@H]2O[C@@]3(C)CC[C@H]4[C@H](C)CC[C@@H]([C@H]1C)[C@@]24OO3
66.6%: viability [1]
active: log fold change Tl+ flux (F380Y/beta2Delta) -0.0746
inactive: parasite load remaining [1] 32% | fluorescence ratio [2] 1.02 | inhibition [3] -1.97% | inhibition [4] -3.54% | fluorescence ratio [5] 1 | z-score [8] -0.742 | mean signal [7] 291 | log fold change Tl+ flux (F380Y) -0.0298 | log fold change Tl+ flux [6] -0.00699 | log fold change Tl+ flux (R275C) 0.0256 | log fold change Tl+ flux (R275C/beta1) -0.0131 | log fold change Tl+ flux (R275C/beta2Delta) -0.00466

C[C@H]1O[C@@H](O[C@H]2[C@@H](O)C[C@H](O[C@H]3[C@@H](O)C[C@H](O[C@H]4CCC5(C)[C@H](CC[C@@H]6[C@@H]5C[C@@H](O)C5(C)C(C7=CC(=O)OC7)CCC65O)C4)O[C@@H]3C)O[C@@H]2C)C[C@H](O)[C@@H]1O (stereo not given in full)
inactive: mean signal [7] 250

O=C1CN(N=Cc2ccc([N+](=O)[O-])o2)C(=O)N1
54.9%: viability [1]
inactive: parasite load remaining [1] 0.39% | fluorescence ratio [2] 1 | inhibition [3] -3.18% | inhibition [4] -0.48% | fluorescence ratio [5] 1 | fold change [9, 12] 0.912 | z-score [10] -1.36 | log fold change Tl+ flux (F380Y) -0.0264 | log fold change Tl+ flux (F380Y/beta1) -0.025 | log fold change Tl+ flux (F380Y/beta2Delta) -0.0429 | log fold change Tl+ flux (F380Y/beta4) -0.00406 | log fold change Tl+ flux [6] 0.0181 | log fold change Tl+ flux (R275C) 0.0135 | log fold change Tl+ flux (R275C/beta1) -0.0666 | log fold change Tl+ flux (R275C/beta2Delta) 0.0336 | log fold change Tl+ flux (R275C/beta4) -0.0417
active: log fold change Tl+ flux (R275C/Slo1WT/beta2) -0.117
10400: cell count [9, 15]
9510: cell count [9, 14]
2: fold change [9, 13]

CO[C@H]1C=CO[C@@]2(C)Oc3c(C)c(O)c4c(O)c(c5c(c4c3C2=O)NC2(CCN(CC(C)C)CC2)N=5)=NC(=O)/C(C)=C\C=C/[C@H](C)[C@H](O)[C@@H](C)[C@@H](O)[C@@H](C)[C@H](OC(C)=O)[C@@H]1C
inactive: mean signal [7] 242

COc1cccc2c1C(=O)c1c(O)c3c(c(O)c1C2=O)C[C@@](O)(C(C)=O)C[C@@H]3OC1CC(N)C(O)C(C)O1 (stereo not given in full)
active: fluorescence ratio [5] 0.55
0.669 and 0.978: fold change [9, 13]
1.35% and 23.3%: viability [1]
1690 and 2610: cell count [9, 14]
inactive: parasite load remaining [1] -2.09% and 8.79% | fluorescence ratio [2] 1.07 | inhibition [3] 6.82% | inhibition [4] 3.34% | mean signal [7] 273 | fold change [9, 12] 1.08 and 1.04 | z-score [10] -1.5 and -0.935
1560 and 2520: cell count [9, 15]

CN[C@@H]1[C@H](O)[C@H](NC)[C@H]2OC3(O)C(=O)C[C@@H](C)O[C@H]3O[C@@H]2[C@H]1O (stereo not given in full)
inactive: mean signal [7] 224

CC(C)N=c1cc2n(-c3ccc(Cl)cc3)c3ccccc3nc-2cc1Nc1ccc(Cl)cc1
0.691 and -0.422: z-score [11, 17]
inactive: fluorescence ratio [2] 0.94 | inhibition [3] 8.52% | inhibition [4] 6.69% | fluorescence ratio [5] 0.96 | z-score [8] 1.38 | mean signal [7] 220 | z-score [11, 16] -0.332 and -3.07 | z-score [10] -1.15

CC[C@]1(O)CC2CN(CCc3c([nH]c4ccccc34)[C@@](C(=O)OC)(c3cc4c(cc3OC)N(C)[C@H]3[C@@](O)(C(N)=O)[C@H](O)[C@]5(CC)C=CCN6CC[C@]43[C@@H]65)C2)C1 (stereo not given in full)
135%: viability [1]
inactive: parasite load remaining [1] 65.1% | fluorescence ratio [2] 0.91 | inhibition [3] -6.33% | inhibition [4] 1.18% | fluorescence ratio [5] 0.91 | outcome [8] | mean signal [7] 260

CO/N=C(/C(=O)N[C@@H]1C(=O)N2C(C(=O)O)=C(COC(N)=O)CS[C@H]12)c1ccco1
inactive: mean signal [7] 235

Nc1nc2ccc(Cl)cc2c2nc(-c3ccco3)nn12
7130 and 7040 and 7980: cell count [9, 14]
0.947 and 1.47 and 1: fold change [9, 13]
6800 and 7110 and 7830: cell count [9, 15]
75.1%: viability [1]
inactive: parasite load remaining [1] 21.2% | fluorescence ratio [2] 0.95 | inhibition [3] -2.77% | inhibition [4] -6.26% | fluorescence ratio [5] 0.95 | z-score [8] 0.671 | mean signal [7] 260 | fold change [9, 12] 1.05 and 0.991 and 1.02 | z-score [10] 0.585 and 0.89 and -0.13

CCC(=O)OCC(=O)[C@@]1(OC(=O)CC)[C@@H](C)C[C@H]2[C@@H]3CCC4=CC(=O)C=CC4(C)[C@@]3(Cl)[C@@H](O)CC21C (stereo not given in full)
inactive: mean signal [7] 228

CCCCC[C@H](O)/C=C/[C@H]1[C@H](O)CC(=O)[C@@H]1CCCCCCC(=O)O
inactive: parasite load remaining [1] 87.1% and 65% and 24% | fluorescence ratio [2] 0.87 | inhibition [3] -3.71% | inhibition [4] -0.39% | fluorescence ratio [5] 0.98 | z-score [8] -0.575 | mean signal [7] 268 | z-score [11, 16] -0.41 and -0.106 | z-score [10] 0.265 and 0.315
-0.367 and -0.604: z-score [11, 17]
70.2% and 67.7% and 65.5%: viability [1]
